Glioma ERSR ind: ER stress response induction in glioma | Potency, µM, actives largely listed as activators | U87-MG GRP78 promoter luciferase reporter, 16 h | actives 0.02% (n = 420,000); also: series mostly up to about 76 µM; nearly all actives have a fitted effect of over 35% in size
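Stably transfected U87-MG glioma cells carrying a GRP78-based luciferase sensor; 16 h compound incubation. Luminescence end-point read 10 min after Bright-Glo addition at room temperature.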
TrxR1 substrate: substrates of rat thioredoxin reductase 1; O89049; actives 0.01% (n = 390,000); Potency, µM (titrated, usually from 114 µM); AID 588456; purified TrxR1 substrate turnover, NADPH consumption readout; also: nearly all actives have a fitted effect of over 50% in size
Target sequence (O89049 whole entry, looked up): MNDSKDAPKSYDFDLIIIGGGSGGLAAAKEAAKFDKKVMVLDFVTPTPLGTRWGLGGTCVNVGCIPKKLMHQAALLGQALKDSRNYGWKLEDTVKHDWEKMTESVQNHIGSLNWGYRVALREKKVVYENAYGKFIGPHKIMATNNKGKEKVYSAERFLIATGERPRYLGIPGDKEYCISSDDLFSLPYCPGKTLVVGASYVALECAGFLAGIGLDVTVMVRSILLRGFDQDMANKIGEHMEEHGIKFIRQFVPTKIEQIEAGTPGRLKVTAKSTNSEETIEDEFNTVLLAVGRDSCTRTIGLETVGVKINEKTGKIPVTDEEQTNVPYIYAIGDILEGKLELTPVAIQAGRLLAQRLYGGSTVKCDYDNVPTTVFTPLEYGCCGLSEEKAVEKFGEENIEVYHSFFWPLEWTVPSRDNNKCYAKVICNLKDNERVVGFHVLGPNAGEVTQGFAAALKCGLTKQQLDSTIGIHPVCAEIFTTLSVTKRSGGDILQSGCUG
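Rat TrxR1, dispensed at 90 nM, was prereduced with 400 uM NADPH (final) for 5 min at ~22 deg C, then incubated with compound 15 min before 400 uM selenite. A first-read NADPH fluorescence drop versus no-compound background flagged substrates.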
TrxR1 inh: inhibitors of rat thioredoxin reductase 1; O89049; recombinant rTrxR1, NADPH fluorescence consumption, selenite substrate; Potency, µM (top dose mostly 114 µM), hits mostly inhibitors; actives 1% (n = 390,000); AID 588453; also: nearly all actives have a fitted effect of over 65% in size
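Rat TrxR1 (90 nM in the dispensed reagent) was pre-reduced with 400 uM NADPH for 5 min at room temperature, then incubated with compound for 15 min. After 400 uM selenite was added, NADPH fluorescence (Ex 340/Em 450 nm) was followed for 8 min.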
ALOX12 inh: inhibitors of human 12S-lipoxygenase ALOX12; actives 1.1% (n = 580,000); P18054; purified 12hLO, xylenol orange hydroperoxide absorbance; Potency, µM (highest dose often 108 µM), actives largely listed as inhibitors
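Purified human 12hLO at 150 nM in 25 mM Hepes, 0.01% Triton X-100, pH 7.0, preincubated 15 min at room temperature with compound. Reaction started with 40 uM arachidonic acid, 30 min at room temperature. Hydroperoxide measured by Fe-xylenol orange, 573/405 nm absorbance ratio.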
Anesthetic bind: candidate novel general anesthetic via apoferritin binding; P02791; apoferritin/1-aminoanthracene competitive binding, fluorescence; Potency, µM (series often up to 77.5 µM), actives largely listed as inhibitors; actives 0.074% (n = 350,000); AID 485281; also: nearly all actives have a fitted effect of over 20% in size
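Read-out: endpoint 1-AMA fluorescence, excitation 380 nm and emission 535 nm, after compounds sit 10 min at room temperature with 10 uM horse-spleen apoferritin in 50% saturated 1-AMA/PBS. Values come from four-parameter Hill fits.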
IDH1 R132H inh: blocks human mutant IDH1 R132H enzyme. actives 0.093% (n = 390,000). Potency, µM (doses to about 76.6 µM), usual class: inhibitors. IDH1-R132H enzyme, NADPH consumption, diaphorase/resazurin fluorescence. AID 602179. O75874; also: nearly all actives have a fitted effect of over 65% in size
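IDH1-R132H (0.5 ug/mL dispensed) in pH 7.5 Tris buffer was preincubated 30 min with compound, then given a substrate mix of 0.016 mM NADPH and 2 mM alpha-KG for 80 min at room temperature; remaining NADPH was read by diaphorase/resazurin fluorescence.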
Each line names hits and unclear results; the compound was inactive in the other large screens; ! = repeats disagree. This is a sample that favours compounds with a hit; in the whole collection about 1.7% have one here. Calls follow the shape of the dose curve; as a rule, active = well fitted curve in the direction sought with a large enough effect; inconclusive = small, poorly fitted or top-dose-only effect, or another doubt; inactive = no such curve, though single readings can be large; an effect the other way counts as inactive or inconclusive.

CCN(C(=O)c1cc2sc3ccccc3c2s1)c1ccccc1	ALOX12 inh 7.94µM (no result: Glioma ERSR ind, TrxR1 substrate, TrxR1 inh, Anesthetic bind, IDH1 R132H inh)
COc1ccc(-c2c(-c3ccc4c(c3)OCO4)noc2-c2ccsc2)cn1	none (no result: ALOX12 inh, Anesthetic bind, IDH1 R132H inh)
O=C(NCCOc1ccccc1)c1cnc2n1CCN(Cc1c[nH]c3ccccc13)CC2	none (no result: Glioma ERSR ind, TrxR1 substrate, TrxR1 inh, Anesthetic bind, IDH1 R132H inh)
Cc1cc(C)c(NC(=O)c2ccc(S(=O)(=O)N3CCCC3)cc2)c(Cl)c1	none (no result: Glioma ERSR ind, TrxR1 substrate, TrxR1 inh, Anesthetic bind, IDH1 R132H inh)
Cc1cccc(OCCc2noc(C3CCN(S(=O)(=O)C(C)C)C3)n2)c1 (centres undefined)	none (no result: Glioma ERSR ind, TrxR1 substrate, TrxR1 inh, Anesthetic bind, IDH1 R132H inh)
CC(C)c1ccc(CN2C(=O)C(n3ccc4ccccc43)c3cc(Cl)ccc32)cc1 (centres undefined)	ALOX12 inh 10µM (no result: Glioma ERSR ind, TrxR1 substrate, TrxR1 inh, Anesthetic bind, IDH1 R132H inh)
CCCSc1nc2c(c(=O)n(C)c(=O)n2C)n1CCCc1ccccc1	none (no result: Glioma ERSR ind, TrxR1 substrate, TrxR1 inh, Anesthetic bind, IDH1 R132H inh)
O=C(NN=C1c2ccccc2-c2ccccc21)c1ccccc1	ALOX12 inh inconclusive
COc1cc(/C=C/C(=O)c2ccccc2O)cc(OC)c1OC	Glioma ERSR ind inconclusive, TrxR1 inh 50µM, Anesthetic bind inconclusive
CC1=CC(C#N)(C#N)C(C#N)(C#N)C(c2ccccc2)N1 (centres undefined)	none (no result: Glioma ERSR ind, TrxR1 substrate, TrxR1 inh, ALOX12 inh, IDH1 R132H inh)
CC(C)OCCCn1c(-c2ccc(Br)cc2)c[nH]c1=S	TrxR1 inh inconclusive, ALOX12 inh 44.7µM, Anesthetic bind inconclusive
CCCCCCC(=O)N(O)C1CC(=O)N(c2ccc(C)cc2)C1=O (centres undefined)	TrxR1 inh 16µM, Anesthetic bind inconclusive
O=C(NCCN1CCN(Cc2ccccc2)CC1)C1c2ccccc2C(=O)N2CCc3ccccc3C12 (centres undefined)	none
COc1cc(OC)c(C(=O)NCc2coc(-c3cccs3)n2)cc1OC	none (no result: Glioma ERSR ind, TrxR1 substrate, TrxR1 inh, Anesthetic bind, IDH1 R132H inh)
C1CCC(CN2CCn3c(nnc3C3CCCNC3)C2)CC1 (centres undefined)	none (no result: Glioma ERSR ind, TrxR1 substrate, TrxR1 inh, Anesthetic bind, IDH1 R132H inh)
CC1(C)S[C@@H]2[C@H](NC(=O)[C@H](N)c3ccccc3)C(=O)N2[C@@H]1C(=O)OCOC(=O)[C@@H]1N2C(=O)C[C@@H]2S(O)(O)C1(C)C	none (no result: TrxR1 substrate, TrxR1 inh, ALOX12 inh, Anesthetic bind, IDH1 R132H inh)
O=C1[C@@H]2C(c3cccnc3)=NO[C@@H]2C(=O)N1c1ccc(Br)cc1	TrxR1 inh 28µM
CCCCN1CC2(CCCN(C(=O)c3cc[nH]c3C)C2)CCC1=O (centres undefined)	none (no result: Glioma ERSR ind, TrxR1 substrate, TrxR1 inh, Anesthetic bind, IDH1 R132H inh)
C/C(=N\NC(=O)c1ccn(C)n1)c1ccc(NC(=O)c2cccc(F)c2)cc1	ALOX12 inh 4.47µM
O=C(O)c1ccc(Nc2nc(-c3cc4ccccc4oc3=O)cs2)cc1O	ALOX12 inh 39.8µM
COc1ccc(C2CC(=O)N3CN(c4ccc(C)c(Cl)c4)CSC3=C2C#N)cc1 (centres undefined)	TrxR1 inh inconclusive, ALOX12 inh 3.98µM, Anesthetic bind inconclusive
COc1nnc(-c2ccc(C)c(S(=O)(=O)NC(C)C)c2)c2ccccc12	none (no result: ALOX12 inh)
CCC(=O)N(CC)C1=C(O)c2ccccc2C(=O)C1=O	TrxR1 inh 1.12µM, ALOX12 inh inconclusive
CCC(C)Nc1nc(-c2c[nH]c3ccccc23)cs1 (centres undefined)	ALOX12 inh 50.1µM
COc1cc(OC)c2c(-c3ccccc3)cc(=O)oc2c1C(CCN1CCCCC1)c1ccc2c(c1)OCO2 (centres undefined)	ALOX12 inh inconclusive
Cc1ccc2nc(C3CCN(Cc4ccc(-c5cccs5)cc4)CC3)[nH]c(=O)c2c1	ALOX12 inh 35µM! (no result: Glioma ERSR ind, TrxR1 substrate, TrxR1 inh, Anesthetic bind, IDH1 R132H inh)
CCN1C(C(=O)c2ccccc2)=C(OC(=O)COc2ccc(OC)cc2)c2ccccc2S1(=O)=O	TrxR1 inh 13µM
Brc1ccc(C2Nc3cccc4cccc(c34)N2)s1	TrxR1 inh 5.01µM, ALOX12 inh inconclusive
CCN(CC)Cc1cnc2c(C(=O)N(C)Cc3csc(C)n3)cnn2c1	none (no result: Glioma ERSR ind, TrxR1 substrate, TrxR1 inh, Anesthetic bind, IDH1 R132H inh)
[N-]=C=C1C(=S)NC(=O)[C@H]([n+]2ccccc2)[C@H]1c1ccc(Cl)cc1	TrxR1 inh inconclusive, ALOX12 inh 10µM
CNC(=O)c1cccc(-c2cnc(Nc3ccc4c(c3)OCCO4)c3c2CCO3)c1	none (no result: Glioma ERSR ind, TrxR1 substrate, TrxR1 inh, Anesthetic bind, IDH1 R132H inh)
CCc1cnc(C)nc1N1CCC(Oc2ccccc2OC)(C(=O)O)CC1	none (no result: Glioma ERSR ind, TrxR1 substrate, TrxR1 inh, Anesthetic bind, IDH1 R132H inh)
O=C(NC(=S)Nc1ccc(N2CCOCC2)cc1)c1cccc(Cl)c1Cl	TrxR1 inh inconclusive
Cc1cc(C(F)(F)F)c(C#N)c(=S)[nH]1	ALOX12 inh 15.8µM (no result: Glioma ERSR ind, TrxR1 substrate, TrxR1 inh, Anesthetic bind, IDH1 R132H inh)
